An excerpt weighted towards active compounds, which were near 0.91% of everything screened.
Prostate diff: activators of LNCaP prostate cell differentiation; flow cytometry side scatter, 4 d; side scatter shift, % at 10 µM; 24,000 tested, 0.56% active;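 active = side scatter shift above 30%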;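 also: androgen-responsive LNCaP prostate cancer cells in charcoal-stripped serum medium; percent of cells past a gate set so DMSO wells show 10% shift; higher shift means more granular cells and more differentiation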
S aureus QS inh: blocks AIP-induced quorum sensing reporter in S. aureus. inhibition, % at 2 µM. S. aureus RN6390 RNAIII-GFP reporter, flow cytometry 3 h. 24,000 tested, 0.3% active;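 active = share of bacteria positive for the green fluorescent reporter and its mean brightness both inhibited by 50% or more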;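 also: 0% = AIP-stimulated control and 100% = unstimulated bacteria without AIP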
Active calls of the source: *; . = not tested or not shown.

SMILES	Prostate diff	S aureus QS inh
CCOC(=O)c1sc2ncnc(N3CCN(c4ccc(OC)cc4)CC3)c2c1C	35*	8
COc1ccc2nc(NC(=O)C3CCCN3S(=O)(=O)c3ccc(C)cc3)sc2c1 (stereo unspecified)	.	-2
CC1CCCN(C(C(=O)Nc2ccc3c(c2)OCCO3)c2ccccc2)C1 (stereo unspecified)	14	99*
CCc1ccc(-c2nc(CN3CCC(C(=O)N4CCN(c5ccccn5)CC4)CC3)c(C)o2)cc1	3	2
O=c1oc(-c2ccco2)nc2ccccc12	30*	-1
Clc1cccc(N2CCN(Cc3nc(-c4ccccc4)no3)CC2)c1	7	0
O=C(NCCN1CCOCC1)c1ccc2c(c1)N(Cc1ccccc1)CCS2	4	10
CCN1CCN(c2cc(C)c3cc(NC(=O)c4ccc(Br)o4)ccc3n2)CC1	53*	-4
CC(C)NC(=O)c1cnc(N2CCN(c3ccccn3)CC2)c2ccccc12	23	-2
O=C(Nc1nc2ccccc2s1)C1=NN(c2ccccc2)C(=O)CC1	.	0
CCCc1cc(=O)n2[nH]c(C)cc2n1	7	1
Oc1ccc(-c2nc3ncccn3c2Nc2ccc3c(c2)OCCO3)cc1	1	83*
O=C(Nc1ccccn1)C(NS(=O)(=O)c1cccc2nsnc12)c1ccccc1 (stereo unspecified)	1	-4
O=C1CS/C(=N\C(=O)N2c3ccccc3Sc3ccccc32)N1	10	87*
CC1CN(c2nc3ccccc3nc2C(C#N)C(=O)OC2CCCCC2)CC(C)O1 (stereo unspecified)	3	61*
Cn1c(C(=O)NCCCN2CCOCC2)cc2c(=O)n(C)c3ccccc3c21	13	-4
COC(=O)c1ccc(CSc2nc3c(cnn3-c3ccc(Cl)cc3)c(=O)[nH]2)o1	2	71*
CN1CCCN(C(=O)c2cc(=O)[nH]c3ccccc23)c2nc3ccccc3nc21	4	0
CCOC(=O)c1cnc2nc(C)[nH]n2c1=O	2	-1
CCN(CCNC(=O)C1CCN(c2nnc(-n3cccc3)s2)CC1)c1ccccc1	7	-3
O=C(CN1CCOc2ccccc21)N1CCN(c2cccc(Cl)c2)CC1	9	4
O=C(CN(Cc1ccc(F)cc1)C(=O)Cn1nnc2ccccc21)NCC1CCCO1 (stereo unspecified)	7	0

Bioassay records: PubChem, NMMLSC
